Only some compounds are listed: those with a hit (about 27% of all), similar ones and a draw of the others.
CYP2C9 activ – human CYP2C9 activators, primary screen, biochemical, luminescence. Cytochrome P450 2C9 (Homo sapiens), P11712. recombinant CYP2C9, luciferin-H conversion; hits give high values; factor 1 = untreated enzyme, 0 = blocked. activation factor at 5 µM. hit rate 1.4% among 96,000. AID 1024, 2008;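 active = activation factor of 2 or more for CYP2C9 at a 5 µM dose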;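 also: 0 = sulfaphenazole-blocked wells and 1 = vehicle-only wells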
CYP2C19 act – human CYP2C19 activators, primary screen, biochemical, luminescence. Cytochrome P450 2C19 (Homo sapiens), P33261. recombinant CYP2C19, luciferin-H EGE luminescence; hits give high values; 0 = fully inhibited enzyme, 1 = untreated enzyme. activation factor at 5 µM. 96,000 tested, under 10 active;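 active = activation factor of at least 2 at 5 µM in the primary screen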;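 also: 0 = wells with 2.5 mM tranylcypromine and 1 = vehicle-only wells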
Target sequence (P33261 whole entry, looked up): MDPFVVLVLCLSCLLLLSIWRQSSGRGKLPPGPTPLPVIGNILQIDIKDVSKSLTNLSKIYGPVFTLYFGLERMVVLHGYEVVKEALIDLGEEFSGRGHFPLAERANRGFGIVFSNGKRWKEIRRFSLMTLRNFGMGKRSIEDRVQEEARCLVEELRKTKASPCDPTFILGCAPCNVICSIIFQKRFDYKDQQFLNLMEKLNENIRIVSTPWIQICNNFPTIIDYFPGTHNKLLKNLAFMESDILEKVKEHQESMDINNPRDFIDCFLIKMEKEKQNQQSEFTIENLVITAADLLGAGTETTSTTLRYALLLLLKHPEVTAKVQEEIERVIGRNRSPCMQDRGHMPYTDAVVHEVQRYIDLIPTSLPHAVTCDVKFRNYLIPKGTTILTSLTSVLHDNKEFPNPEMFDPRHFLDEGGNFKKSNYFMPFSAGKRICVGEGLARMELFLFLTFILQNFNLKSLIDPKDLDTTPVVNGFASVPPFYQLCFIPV
CYP2C9 inh – blockers of cytochrome P450 2C9 activity – biochemical, luminescence, ADME assay, primary screen | P11712 | CYP2C9 Supersomes, luciferin-H conversion | inhibition, % at 5 µM | hit rate 20% among 96,000;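 active = blocking of liver enzyme CYP2C9 beyond about 50% at 5 µM, limit read from the data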
CYP2C19 inhib – blockers of cytochrome P450 2C19 activity – biochemical, luminescence, ADME assay, primary screen; P33261; inhibition, % at 5 µM; hit rate 21% among 96,000; CYP2C19 Supersomes, luciferin-H EGE luminescence, 30 min;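 active = CYP2C19 inhibition above a set limit at 5 µM in the primary screen, cut at about 50% in these data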;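 also: plate controls were negative control wells for no effect and 2.5 mM tranylcypromine positive control for full effect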
sEH inh – soluble epoxide hydrolase inhibitors, primary screen, biochemical, human sEH. recombinant human sEH enzymatic activity assay. inhibition, % at 2 µM. hit rate 0.34% among 91,000. AID 707, 2007; in the data active = inhibition above about 80%
sEH activator – soluble epoxide hydrolase activators, primary screen, biochemical, human sEH | activation, % at 2 µM | hit rate 0.04% among 91,000 | purified human sEH enzymatic activity, activator screen; in the data active = activation above about 37%
* marks the source's active call; other numbers are inactive results; . = no result shown.

SMILES | CYP2C9 activ | CYP2C19 act | CYP2C9 inh | CYP2C19 inhib | sEH inh | sEH activator
CC(Oc1ccc(-c2ccccc2)cc1)C(=O)N1CCOCC1 (centres undefined) | 0.4 | 0.5 | 56* | 55* | -5 | 6
O=C(NC1CCCCCC1)C1CCN(S(=O)(=O)c2cccc3cccnc23)CC1 | 3.9* | 0.5 | -288 | 47 | 53 | -53
CC(=O)Nc1ccc(S(=O)(=O)N2CCSC2C(=O)O)cc1 (centres undefined) | 1 | 0.8 | 5 | 19 | 0 | 2
O=C1C(C2=C(O)c3ccccc3C2=O)=Nc2ccccc21 | 0.5 | 0.6 | 53* | 45 | 7 | -6
Cc1ccc(C(C)C)c(OCC(=O)Nc2ccccc2N2CCN(C)CC2)c1 | 0.1 | 0.3 | 87* | 69* | -2 | 2
Cn1c(C(=O)NCCN2CCc3ccccc3C2)cc2c(=O)n(C)c3ccccc3c21 | 0.7 | 0.7 | 31 | 35 | . | .
O=C(NC(NC1CCS(=O)(=O)C1)C(=O)c1ccccc1)c1ccc(Cl)cc1 (centres undefined) | 1 | 0.9 | 4 | 13 | -22 | 21
Cc1ccc(S(=O)(=O)Cn2nnnc2C(c2ccccc2)N2CCN(c3ncccn3)CC2)cc1 (centres undefined) | 0.1 | 0 | 94* | 98* | 5 | -2
CCCCP(=O)(CCCC)Cc1ccccc1 | 1 | 1 | 4 | 0 | -5 | 4
CCCC(O)(CCN1CCOCC1)c1ccc(Br)cc1 (centres undefined) | 0.9 | 0.6 | 6 | 36 | -6 | 6
CC(=O)Nc1c(C#N)c(C(C)(C)C)cn1C | 1.2 | 1.1 | -22 | -10 | 0 | 4
O=C(CCC(=O)N1CCc2ccccc21)N1CCc2ccccc21 | . | . | . | . | 14 | -11
COc1cc(OC)c2nc(C)c3c(c2c1)N(c1ccc(O)cc1)CC3 | 1 | 0.7 | 0 | 27 | 2 | 0
CC(CCc1ccccc1)NC(=O)/C=C/c1ccccc1 (centres undefined) | 0.5 | 0.5 | 46 | 52* | -4 | 4
O=C(CSc1nc(-c2ccncc2)nn1CC(=O)N1CCCCC1)NC1CCCC1 | 0.2 | 0.4 | 79* | 64* | 8 | -8
COc1ccc(-c2oc(NC(=O)c3ccc(C)cc3)c(C#N)c2-c2ccc(OC)cc2)cc1 | 0.1 | 0.3 | 94* | 69* | -4 | 4
COc1ccc(/C=C/c2c([N+](=O)[O-])c(=O)n(C)c(=O)n2C)cc1O | 0.5 | 0.9 | 53* | 10 | -12 | 15
Cc1noc(/C=C/N(C)C)c1S(=O)(=O)N1CCCC(C(=O)NCCC2=CCCCC2)C1 (centres undefined) | . | . | . | . | 88* | -88
COc1ccc(CCNC(=O)Cn2c(=O)oc3ccccc32)cc1OC | 0.9 | 1 | 13 | 1 | -5 | 3
CCCSc1nnc(CSc2nc3ccccc3s2)n1-c1ccccc1 | 0.3 | 0.4 | 70* | 55* | -1 | 3
CCS(=O)(=O)N1CCC(C(=O)N2CCc3ccccc3C2)CC1 | 1.2 | 0.4 | -20 | 60* | . | .
Cc1cc2oc(=O)cc(C)c2c(=O)o1 | 1.2 | 1.1 | -16 | -12 | 19 | -19
Cc1ccc(S(=O)(=O)NC(C)C(=O)Nc2ccc(C(N)=O)cc2)cc1 (centres undefined) | 0.8 | 0.9 | 23 | 11 | 0 | 3
CCCCCc1c(C)nc(N2CCOCC2)[nH]c1=O | 0.9 | 0.6 | 7 | 37 | -10 | 7
O=C(NC1CCCC1)C(c1ccsc1)N(Cc1ccco1)C(=O)Cc1cccs1 (centres undefined) | 0.9 | 0.7 | 9 | 28 | 4 | -4
SMILES | CYP2C9 activ | CYP2C19 act | CYP2C9 inh | CYP2C19 inhib | sEH inh | sEH activator
Oc1ccc(N=Nc2n[nH]c(-c3ccc(Cl)cc3)n2)cc1 | 2* | 0.8 | -104 | 20 | 3 | -1
CC(C)OCCCN1CN(S(=O)(=O)c2ccc(Cl)cc2)c2nc3ccccc3nc21 | 0.7 | 0.6 | 28 | 38 | -22 | 19
C=CCNC(=O)CCCc1ccccc1 | 1 | 0.3 | 4 | 67* | . | .
O=C(O)CSc1nnc(-c2ccncc2)n1Cc1ccccc1 | 0.5 | 0.9 | 46 | 8 | 0 | -2
CCSc1nc2c(c(=O)n1CC)SC(C)C2 (centres undefined) | 0.8 | 0.8 | 19 | 19 | . | .
O=C(CN1CCN(c2ccccn2)CC1)N(c1ccccc1)c1ccc2ccccc2c1 | 0.5 | 0.4 | 51* | 56* | . | .
COc1ccc(C(=O)CSc2nnc(Cn3cnc4ccccc43)o2)cc1 | 1.1 | 0.7 | -10 | 30 | -2 | 2
O=C(Cn1nnc2c(cnn2-c2ccccc2)c1=O)N1CCN(c2ccccc2F)CC1 | 1 | 1.2 | 2 | -17 | -8 | 8
O=C(Cn1cnnn1)Nc1ccccc1Cc1ccccc1 | . | . | . | . | 2 | 0
Cc1ccc(S(=O)(=O)N/N=C\C=C\c2ccccc2)cc1 | 0.2 | 0.8 | 84* | 17 | 2 | -4
COc1ccc(C2=NOC(C(=O)Nc3cc(Br)ccc3O)C2)cc1OC (centres undefined) | 1 | 0.9 | -1 | 12 | 13 | -14
Cn1c(=O)c2c(nc(CN3CCN(C(=O)c4ccco4)CC3)n2Cc2ccccc2)n(C)c1=O | 0.6 | 0.7 | 37 | 27 | 7 | -6
O=C(NC1CCCCCCC1)c1cnccn1 | 0.9 | 0.4 | 6 | 63* | 11 | -12
COc1ccc(C(=O)Nc2oc(-c3ccccc3)c(-c3ccccc3)c2C#N)cc1 | 0.2 | 0.5 | 77* | 47 | 4 | -1
CCOC(=O)C(C)n1cnc2c(oc3ccccc32)c1=O (centres undefined) | 0.8 | 0.9 | 18 | 8 | -5 | 5
Cn1c(SCC(=O)N2CCc3ccccc32)nc2cccnc21 | 0.6 | 0.2 | 37 | 82* | -15 | 12
O=C(Nc1nc2ccccc2[nH]1)c1ccccc1 | 0.8 | 0.6 | 18 | 42 | -10 | 8
COc1cc(/C=N/NC(=O)Nc2cccc3nsnc23)cc(OC)c1OC | 0.4 | 0.9 | 56* | 5 | -18 | 21
COc1ccc(C(=O)Nc2oc(-c3ccccc3)c(-c3ccccc3)c2C#N)cc1OC | 0.3 | 0.8 | 74* | 24 | . | .
COc1ccc(C2NCCO2)cc1OC (centres undefined) | 1 | 1 | 0 | 2 | 4 | -6
CCCC(=O)Nc1ccc(Br)c(Cl)c1 | 0.7 | 0.4 | 32 | 60* | 13 | -11
CCCCS(=O)(=O)NC1=NCN(C2CCN(Cc3ccccc3)CC2)CN1 | . | . | . | . | 9 | -4
Cn1c(SCC(=O)c2ccc3c(c2)OCO3)nnc1-c1ccccn1 | 0.8 | 0.5 | 15 | 52* | -5 | 7
CN1CCn2c1nc(N1CCOCC1)nc2=O | 0.9 | 1 | 8 | -4 | 6 | -6
CCOC(=O)c1[nH]c(C)c(CN(Cc2ccco2)C(=O)C(F)(F)F)c1C | 0.8 | 1 | 18 | -3 | -4 | 4
CC(=O)C(Sc1nn(C)c(=S)s1)C(=O)Nc1ccccc1 (centres undefined) | 0 | 0.8 | 96* | 20 | . | .

High-throughput results: PubChem BioAssay, several laboratories
